Source: paper PMC5540273 (PLoS ONE, 2017)

Experiments:
Conditions in all cases: concentration: 1 μM, replicates: in singlicate; n = 1
[1] = test system: T1, LKB1
T1 construct: gene STK11

[2] = test system: T2, LOK
T2 construct: gene STK10

[3] = test system: LRRK2
[4] = test system: LTK
[5] = test system: LYN
[6] = test system: T3, LZK
T3 construct: gene MAP3K13

[7] = test system: MAK
[8] = test system: MAP3K15
[9] = test system: MAP3K1
[10] = test system: MAP3K2
[11] = test system: MAP3K3
[12] = test system: MAP3K4
[13] = test system: MAP4K2
[14] = test system: MAP4K3
[15] = test system: MAP4K4
[16] = test system: MAP4K5
[17] = test system: MAPKAPK2
[18] = test system: MAPKAPK5
[19] = test system: MARK1
[20] = test system: MARK2
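Note: KINOMEscan kinase panel screen.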

SMILES | %Inh [1] | %Inh [2] | %Inh [3] | %Inh [4] | %Inh [5] | %Inh [6] | %Inh [7] | %Inh [8] | %Inh [9] | %Inh [10] | %Inh [11] | %Inh [12] | %Inh [13] | %Inh [14] | %Inh [15] | %Inh [16] | %Inh [17] | %Inh [18] | %Inh [19] | %Inh [20]
COc1cc2ncnc(Nc3ccc(OCc4ccccc4Br)c(Cl)c3)c2cc1OC.Cl [GI261590] | 0% | 96.6% | 0% | 14% | 30% | 10% | 33% | 0% | 4% | 0% | 0% | 0% | 0% | 11% | 0% | 17% | 15% | 0% | 29% | 0%
FC(F)(F)c1cc(Nc2nccc(-c3c(-c4ccc(Cl)cc4)nn4ncccc34)n2)ccc1Cl [GW829351] | 0% | 6% | 0% | 0% | 0% | 0% | 0% | 0% | 0% | 0% | 0% | 0% | 0% | 0% | 0% | 0% | 0% | 0% | 0% | 0%
Nc1n[nH]c2nnc(-c3ccccc3)cc12 [SB-517389] | 0% | 0% | 0% | 0% | 69% | 0% | 0% | 0% | 9% | 5% | 0% | 32% | 0% | 0% | 3% | 0% | 5% | 0% | 0% | 0%
CCCc1ccc(S(=O)(=O)NC2CCN(c3ccnc(Nc4ccc(OC)cc4)n3)C2)cc1 (stereo not drawn) [GSK1379737] | 6% | 0% | 0% | 100% | 0% | 25% | 16% | 0% | 1% | 1% | 0% | 0% | 0% | 0% | 0% | 0% | 29% | 0% | 0% | 0%
Fc1ccc(Nc2nccc(-c3c(-c4ccc(Cl)cc4)nn4ncccc34)n2)cc1F [GW829058] | 8% | 28% | 0% | 6% | 24% | 5% | 12% | 24% | 22% | 27% | 40% | 17% | 34% | 0% | 1% | 6% | 3% | 0% | 16% | 15%
Cl.Cn1ccc(-c2cccc(Nc3ccnc4cc(-c5nccs5)ccc34)c2)n1 [GW525701] | 0% | 72% | 0% | 0% | 0% | 48% | 0% | 0% | 10% | 0% | 0% | 10% | 14% | 0% | 20% | 0% | 21% | 0% | 28% | 100%
CC(C)(C)c1ccc(-n2cnc3c(N)ncnc32)cc1 [SKF-97263] | 0% | 2% | 22% | 6% | 5% | 0% | 8% | 16% | 8% | 1% | 0% | 10% | 11% | 5% | 6% | 6% | 23% | 8% | 0% | 0%
Cn1ccc2ncnc(Nc3ccc(Oc4cccc(Cl)c4)c(Cl)c3)c21 | 0% | 55% | 5% | 11% | 4% | 0% | 26% | 11% | 29% | 17% | 15% | 17% | 14% | 0% | 1% | 0% | 0% | 14% | 0% | 25%
Nc1nc(-c2cccnc2)c(-c2ccnc3ccccc23)s1 [GW684083] | 15% | 0% | 0% | 0% | 72% | 14% | 10% | 0% | 6% | 0% | 0% | 0% | 0% | 0% | 16% | 0% | 14% | 0% | 0% | 0%
